# LmPK inhibitor: inhibitors of Leishmania mexicana pyruvate kinase. purified LmPK, Kinase-Glo ATP luminescence, 1 h. Potency, µM (highest dose often 57.5 µM), most hits filed as inhibitors. hit rate 0.37% among 290,000. AID 1721
# Target sequence (Q27686 whole entry, looked up): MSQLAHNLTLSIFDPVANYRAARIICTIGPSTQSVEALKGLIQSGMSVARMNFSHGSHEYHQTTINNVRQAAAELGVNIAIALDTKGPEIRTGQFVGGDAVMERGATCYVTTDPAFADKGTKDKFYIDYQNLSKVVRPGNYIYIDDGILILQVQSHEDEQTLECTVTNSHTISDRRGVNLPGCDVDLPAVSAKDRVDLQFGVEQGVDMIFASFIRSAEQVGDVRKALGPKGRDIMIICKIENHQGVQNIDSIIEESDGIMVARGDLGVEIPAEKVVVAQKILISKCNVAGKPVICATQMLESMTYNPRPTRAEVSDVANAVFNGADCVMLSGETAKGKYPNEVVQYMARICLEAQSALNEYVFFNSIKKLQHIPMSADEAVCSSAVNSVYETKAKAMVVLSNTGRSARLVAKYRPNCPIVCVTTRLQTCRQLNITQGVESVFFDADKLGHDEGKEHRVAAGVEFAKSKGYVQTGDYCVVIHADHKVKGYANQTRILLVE
#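 0.1 nM LmPK, 0.5 mM PEP, 0.1 mM ADP; 50 mM imidazole pH 7.2, 7 mM MgCl2, 50 mM KCl; 1 h RT. Kinase-Glo luminescence readout, normalized to no-enzyme (full inhibition) and uninhibited wells.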
# Pf growth 48h: inhibits P. falciparum growth in the first generation, 48 h; P. falciparum luciferase growth in erythrocytes, 48 h; hit rate 5.9% among 310,000; Potency, µM (series often up to 28.7 µM), usual class: inhibitors
#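 Compounds are pin-transferred into medium, infected erythrocytes (2% hematocrit, 0.1% parasitemia final) are added, and plates sit one parasite generation at 37 C in 5% CO2. Detection reagent is then added and luminescence measured.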
# Pf growth 96h: inhibits malaria parasite growth, 96 h. P. falciparum luciferase reporter growth, 96 h. hit rate 6.9% among 320,000. Potency, µM (highest dose often 28.7 µM), most hits filed as inhibitors
#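 Infected RBCs, 2% Hct / 0.05% parasitemia final; luciferase-reporter P. falciparum; cpd 96 h, 37 C, 5% CO2; luciferase detection reagent; luminescence.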
# CHX counter: counter-screen hit for Shiga toxin inhibitors, cycloheximide. cell reporter, cycloheximide protein synthesis inhibition counterscreen. max response, %. hit rate 12% among 300,000. AID 2314; in the data active means max response mostly above about 13%, no sharp cut-off; inactive means mostly below about 14%; further: read at 38.3 µM for the half of the compounds with a filed dose
# Shiga inhibitor: Shiga toxin inhibition; Vero cells, Shiga toxin protein synthesis inhibition reporter; inhibition, % at 38.7 µM; hit rate 9.2% among 290,000; in the data active means inhibition mostly above about 28%, no sharp cut-off; inactive means mostly below about 43%
# Numbers stand for hits; n = inactive; u = inconclusive; x = no result given; + = active, no number; [ ] = another dose, or the depositor's remark. In the library only some 22% were active in any assay of this set; here they are far more common. Unless noted, the call rests on the fitted dose curve; in most records, active means well fitted inhibition curve with a large enough effect; inconclusive means small, poorly fitted or top-dose-only effect, or another doubt; inactive means no such curve, though single readings can be large or run the other way.
SMILES,LmPK inhibitor,Pf growth 48h,Pf growth 96h,CHX counter,Shiga inhibitor
COc1ccccc1NS(=O)(=O)c1cccc(NC(=O)c2sc3ccccc3c2Cl)c1,n,12µM,n,n,n
COc1c(-c2ccc(O)c(O)c2)oc2cc(O)cc(O)c2c1=O,n,n,n,+,n
O=C(C[n+]1cccc(C(=O)N/N=C/c2cccc([N+](=O)[O-])c2)c1)c1ccccc1,x,n,u,x,x
O=C(c1cccs1)c1coc2ccc(O)cc12,n,x,n,75.4,81.3
O=c1cc(-c2ccccc2)nc2nc[nH]n12,n,x,0.29µM,n,n
O=C(OCc1nnc(-c2ccccc2)o1)c1cc(S(=O)(=O)N2CCOCC2)ccc1F,x,n,n,x,x
CCCNC(=O)COCc1cc(-c2ccc3c(c2)OCO3)on1,n,n[0.00184 µM],n,29,36
O=C(/C=C/c1cccs1)N1CCN(c2ccc(O)cc2)CC1,15.8µM,n,u,n,n
C#Cc1cccc(C(=O)N2CCCC(C(=O)c3ccc(OC)cc3C)C2)c1 (centres undefined),n,n,13µM,n,n
Cc1ccccc1NC(=O)C(C)Sc1nnc(-c2ccncc2)n1CC1CCCO1 (centres undefined),n,u,n,n,n
COc1ccc(NC(=O)/C(=C/c2cccnc2)NC(=O)c2cccs2)cc1,n,n,4.15µM,n,n
O=[N+]([O-])c1ccc(N2CCCCC2)cc1NCCOc1ccccc1,n,n,13µM,n,n
O=C(C/C=N/OCc1ccc(Cl)cc1Cl)c1ccc(Cl)cc1,n,u,n,n,n
COc1cc(/C=N/NC(=O)c2cc(-c3cccn3C)n[nH]2)cc(OC)c1OC,n,6.6µM,n,n,n
COCCCNCC(O)COc1ccccc1F (centres undefined),n,n,n,n,n
COc1cc2c(cc1OC)C1(Nc3c-2c(-c2ccccc2)nn3-c2ccccc2)C(=O)Nc2ccccc21 (centres undefined),n,x,n,n,n
Nc1nn(-c2ccccc2)c(N)c1N=Nc1cccc(F)c1,n,n,n,62,88
O=C1OCC/C1=C\OCCCO/C=C1\CCOC1=O,n,n,n,n,n
Cc1cccc(NC(=O)c2cc3cc([N+](=O)[O-])ccc3s2)n1,n,n,n,19,n
O=C(Nc1ccncc1)c1ccc2ccccc2c1,n,n,u,43.1,57.5
CC1=CC(C)(C)N(C(=O)CNC2CCCC2)c2cc(C)ccc21,n,u,n,n,n
CCc1cc(C(=O)NCC2CCCO2)sc1C (centres undefined),n,n,n,31,43
O=C(CCNS(=O)(=O)c1cccs1)N1CCc2ccccc2C1,n,n,x,28.7,86.3
O=C(OCC(=O)N1CCOCC1)c1ccccc1O,n,n,n,28.6,72.3
COc1ccccc1C(=O)Nc1c(C(=O)N2CCN(C)CC2)oc2ccccc12,n,u,n,n,n
SMILES,LmPK inhibitor,Pf growth 48h,Pf growth 96h,CHX counter,Shiga inhibitor
COC(=O)c1c(-c2c(Cl)cccc2Cl)noc1NC(=O)NN1CCCCC1,n,0.33µM,0.26µM,n,n
Cc1ccc2c(c1)N(C(=O)CCC(=O)NCc1cccc(F)c1)CCO2,n,n,n,n,n
O=C(COC(=O)c1ccccc1Br)NCc1ccccc1,n,n,n,24,n
COc1cc(CO)c(Br)cc1OCC(N)=O,n,n,n,n,n
Cc1ccc(C(=O)Nc2ncn[nH]2)cc1,n,n,u,n,n
O=C(NC(=S)Nc1ccc(Oc2ccc(Cl)cc2)cc1)c1ccccc1,n,n,u,18.6,n
O=C(N/N=C\c1cn[nH]c1-c1ccccc1)c1ccc([N+](=O)[O-])cc1,n,n,n,n,n
CCCCCN1CC(=O)N2C(C)c3[nH]c4ccccc4c3C[C@H]2C1=O (some centres undefined),n,n,n,n,n
COc1cc2c(cc1OC)C(C)N(C(=O)c1cc3c(C)cc(C)cc3[nH]1)CC2 (centres undefined),n,10µM,13µM,n,n
Cc1ccc(S(=O)(=O)NNC(=O)CCC(=O)Nc2ccccc2Cl)cc1,n,n,u,n,n
CC(=O)N1CCc2c(sc(NC(=O)C3CCCCC3)c2C(N)=O)C1,n,n,n,n,n
O=C(NNC(=O)c1ccc(Cl)cc1Cl)c1csc(-c2cccnc2)n1,n,n,n,19.4,n
CCc1nonc1NC(=O)c1oc2ccc(C)cc2c1C,n,n,u,36.1,45.5
Cc1ccccc1NC(=O)COC(=O)C1(C)CC1(Cl)Cl (centres undefined),n,n,n,n,n
O=C(CN1CCCCC1)Nc1cccc2c1OCO2,n,n,x,n,n
CC(C)(C)OC(=O)N1C[C@H](O)C[C@H]1C(=O)OCC(=O)c1ccc([N+](=O)[O-])cc1,n,n,n,n,n
CC(C)c1nc(CNC(=O)C2CCC(=O)N(CCc3ccc(Cl)cc3)C2)no1 (centres undefined),n,n,u,n,n
Cc1ccc(C2=NNC(=O)C(c3ccc(Cl)cc3)C2)cc1 (centres undefined),n,n,x,n,n
Cc1sc2c(c1C)CN(C1CC(C)(C)NC(C)(C)C1)CN2C(=O)c1ccco1,n,u,n,23,44
CCc1ccccc1NC(=O)CN1C(=O)C2CCCN2c2ncc(Cl)cc21 (centres undefined),n,u,n,n,n
COc1ccc(CN(C(=O)c2ccc3c(c2)OCCO3)C(C(=O)NC2CCCCC2)c2ccc3ncccc3c2)cc1 (centres undefined),n,u,9.3µM,n,n
C[C@H](NC(=O)c1[nH]cnc1C(=O)Nc1ccc(CNC(=O)OC(C)(C)C)cc1)C(=O)OC(C)(C)C,n,13.1µM,9.28µM,n,n
COc1cccc(CN2CCNC(=O)C2CC(=O)NCCN2CCOCC2)c1OC (centres undefined),n,n,n,n,n
Cc1c(Cl)cccc1NC(=S)N1CCC(N(C)CC2CCCO2)CC1 (centres undefined),n,n,6.6µM,n,n
CCCC(O)(c1ccc(CC)cc1)C(CN1CCOCC1)c1ccccc1 (centres undefined),n,0.928µM,n,n,n
SMILES,LmPK inhibitor,Pf growth 48h,Pf growth 96h,CHX counter,Shiga inhibitor
Cc1ccc(Nc2ncnc3nc[nH]c23)cc1Cl,n,x,n,50,63
CC1=C(C(=O)Nc2cccc(C(=O)N3CCC(C(N)=O)CC3)c2)SCCO1,n,n,n,n,n
COCCCNC(=O)c1ccc2nc(Cc3ccc(OC)cc3)oc2c1,n,n,n,31.9,n
NC(=O)COC(=O)c1sc2ccccc2c1Cl,n,n,n,n,n
NS(=O)(=O)c1cccc(NC(=O)/C=C/c2cccs2)c1,n,n,n,30,48
N#Cc1ccc(C23CC4(C2)[C@H](CN(Cc2ccc(-c5ccccc5)cc2)[C@@H]4c2ccccc2)C3c2ccc(C(F)(F)F)cc2)cc1 (some centres undefined),n,15µM,u,n,n
COc1cc(/C=C/C(=O)O)cc(S(=O)(=O)Nc2ccc(S(=O)(=O)N3CCCCC3)cc2)c1OC,x,n,n,x,x
CC(C(=O)NCc1ccccc1Cl)N1C(=O)c2ccccc2C1=O (centres undefined),n,n,n,n,n
Cn1c(COc2ccccc2)nnc1SCC(=O)c1cccc([N+](=O)[O-])c1,n,u,u,n,n
O=C(Nc1nc2ccccc2c(=O)s1)c1ccc(F)cc1Cl,n,n,n,n,n
CC(C)(C)c1ccc(-c2cn(-c3ccc(Br)cc3)c3[n+]2CCCS3)cc1,n,2.6µM,u,n,n
COc1ccc(N2CC(NC(=O)N3CCc4ccccc43)CC2=O)cc1OC (centres undefined),n,n,n,n,n
CCn1c(SC)nnc1-c1c[nH]c2ccccc12,n,x,n,n,n
CCCCC1(CC(=O)OCC)C(=O)N(c2ccccc2)N(c2ccccc2)C1=O,n,u,14.7µM,n,n
O=C(O)c1ccccc1C(=O)Nc1ccc(Br)c2cccnc12,n,n,u,n,n

# Screening results as filed in PubChem.
